Results: PubChem BioAssay AID2546 (National Center for Advancing Translational Sciences (NCATS), 2010)
Out of some 310,000 compounds screened, about 11,000 (3.5%) were called active. About 8% were inconclusive and are not listed. The call rests on the fitted dose curve; in most records, active means well fitted inhibition curve with a large enough effect; inconclusive means small, poorly fitted or top-dose-only effect, or effect the other way; inactive means flat fitted curve, though single readings scatter. This excerpt belongs to a sample that is enriched for actives.

assay: VP16 counterscreen qHTS for inhibitors of ROR gamma transcriptional activity; settings: Drosophila S2 Gal4-VP16 UAS-luciferase, luminescence, 20 h; series mostly up to 53.6 µM; activity, negative = inhibition: at the top concentration;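 further: Gal4-VP16 expression switched on by copper sulfate through the metallothionein promoter; nearly all actives have a fitted effect of over 50% in size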
On the % scale 0 is the no-effect control and ±100 the full control effect; potency means the concentration at half of the fitted maximal effect.

SMILES	activity, negative = inhibition	Potency
O=C(Nc1nnc(-c2ccccc2)o1)c1cc(-c2cccs2)nc2ccccc12		1 µM (active)
O=C(Nc1cccc(S(=O)(=O)Nc2ccc(Cl)cc2)c1)c1ccc2c(c1)OCCO2		0.794 µM (active)
COC(=O)c1ccc2c(=O)n(CC3CCCO3)c(=S)[nH]c2c1 (configuration not stated)		5.01 µM (active)
COc1cnc(-c2ccccn2)nc1Oc1ccc(C(C)(C)C)cc1		12.6 µM (active)
Cc1c2cnn(CC(=O)NCc3ccccn3)c(=O)c2c(C)n1Cc1ccc(Cl)cc1	-2.27% (inactive)	
Cc1ccc(S(=O)(=O)Nc2nc(C)cc(N/N=C/c3ccc(O)cc3)n2)cc1	-10.2% (inactive)	
CCNC(=O)N1c2ccccc2Sc2ccccc21	-17% [at 10 µM] (inactive)	
COc1ccc(S(=O)(=O)N2CCC(C(=O)NCc3ccco3)CC2)cc1C	-0.855% (inactive)	
COc1cccc(C(=O)CC(=O)C(=O)Nc2ccc([N+](=O)[O-])cc2C)c1		inactive
CCc1ccc(Oc2coc3cc(O)ccc3c2=O)cc1	-19.5% (inactive)	
Cn1c(-c2ccco2)nc2cc3ccccc3cc21		11.2 µM (active)
COc1ccc(C(=O)Nc2cccnc2)cc1C(=O)Nc1cccnc1	-9.29% (inactive)	
COc1ccc(-c2oc3ncnc(NCCCO)c3c2-c2ccc(OC)cc2)cc1	-13.1% (inactive)	
C/C(=N\NC(=S)NC1CCCCC1)c1ccc(C)o1		3.55 µM (active)
Cc1cn([C@H]2CC(F)[C@@H](CO)O2)c(=O)[nH]c1=O (some centres not stated)	0.784% (inactive)	
CCCN1C2CCCC1CC(NC(=O)NC13CC4CC(CC(C4)C1)C3)C2 (configuration not stated)	-1.88% (inactive)	
O=C(CNC(=O)OCc1ccccc1)NC1CCCCNC1=O (configuration not stated)	-9.12% (inactive)	
Cc1c(CC(=O)NCC(=O)NCC(=O)O)c(=O)oc2cc3oc4c(c3cc12)CCCC4	-3.98% (inactive)	
O=C(CC1Nc2ccccc2NC1=O)Nc1ccccc1 (configuration not stated)		5.01 µM (active)
CCCCNC(=O)C(=O)c1ccccc1NC(C)=O	-3.25% (inactive)	
Cc1noc(C)c1/C=N/Nc1ccc2ccccc2n1	6.11% (inactive)	
O=C(COC(=O)c1ccc(F)cc1)Nc1nc2ccc([N+](=O)[O-])cc2s1	-1.03% (inactive)	

SMILES	activity, negative = inhibition	Potency
O=C(C1CCCN(S(=O)(=O)c2ccccc2)C1)N1CCN(c2ccc(F)cc2)CC1 (configuration not stated)	-1.43% (inactive)	
CS(=O)(=O)c1ccc(Cl)c(NC(=O)Nc2ccccc2)c1	8.24% (inactive)	
CCn1c(NC(=O)c2nn(C)cc2Br)nc2ccccc21		5.01 µM (active)
Cc1[nH]c2ccc(C(=O)N3CCN(C)CC3)cc2c1C	-1.22% (inactive)	
OC(c1nc2ccc(F)cc2[nH]1)C(O)c1nc2ccc(F)cc2[nH]1 (configuration not stated)	-3.31% (inactive)	
O=C(COc1ccccc1)NCCc1nc2ccccc2[nH]1	-0.523% (inactive)	
COc1ccc(-c2nc3c(s2)CCc2onc(-c4ccc(OC)cc4)c2-3)cc1	2.49% (inactive)	
O=C1CN(C(=O)c2cc(F)cc(F)c2)c2ccccc2N1	2.04% (inactive)	
COc1ccc(-c2cn3cccnc3n2)cc1	-23.4% (inactive)	
CS(=O)(=O)N(CC(=O)N1CCOCC1)c1cccc(Cl)c1Cl	0.519% (inactive)	
CCOC(=O)C1=C(C)Nc2nc3ccccc3n2C1c1cccs1 (configuration not stated)		5.01 µM (active)
Cc1cc(Cl)c(S(=O)(=O)NCc2cccnc2)cc1OCC(N)=O	12.9% (inactive)	
O=C(Nc1cccnc1)c1cc(Cl)ccc1Cl	-0.679% (inactive)	
CC(=O)c1cccc(NC(=O)C2COc3ccccc3O2)c1 (configuration not stated)	28.1% (inactive)	
O=C(C1CCCN(S(=O)(=O)c2ccc([N+](=O)[O-])cc2)C1)N1CCCCC1 (configuration not stated)	-5.57% (inactive)	
CCOC(=O)c1csc(CCNC(=O)c2oc3c(Cl)cc(C)cc3c2C)n1	-0.695% (inactive)	
O=C(Nc1cc2ccccc2oc1=O)C1CCCCC1	-0.778% (inactive)	
CN(c1ccccc1)S(=O)(=O)c1ccc(NC(=O)COc2ccccc2)cc1	6.26% (inactive)	
CCOc1ccc(CCNC(=O)Nc2ccccc2)cc1OCC	6.47% (inactive)	
COc1ccc(N(C(=O)c2snc(C(N)=O)c2N)C(C(=O)NC2CCCC2)c2ccco2)cc1OC (configuration not stated)	18.6% (inactive)	
O=c1c2ccccc2nc(N/N=C/c2ccccc2)n1O	-13.5% (inactive)	
O=C(/C=C/c1ccc(Cl)c([N+](=O)[O-])c1)c1cccnc1	3.34% (inactive)	

SMILES	activity, negative = inhibition	Potency
CS(=O)(=O)N1CCc2cc(C(=O)Nc3ccccc3Br)ccc21	24.9% (inactive)	
CCCCNC(=S)NNC(=O)c1cc(C)on1		11.2 µM (active)
Oc1ccc2ccccc2c1N=Nc1nccs1		3.55 µM (active)
C=C(C(C)=O)C(O)c1ccc([N+](=O)[O-])cc1 (configuration not stated)		10 µM (active)
Cc1cc(CN(C)C(=O)c2cc(COc3ccc(C)c(C)c3)on2)n[nH]1	-25.2% (inactive)	
Cc1ccc(OCc2nc3ccccc3n2C)cc1	-21.6% (inactive)	
CC(=O)Nc1ccc(NC(=O)[C@@H](NC(=O)c2cccc(C)c2)C(C)C)cc1	-0.828% (inactive)	
S=c1[nH]nc(-c2cc(-c3ccsc3)n[nH]2)n1-c1ccccc1	-4.8% (inactive)	
Cn1ccnc1SCC(=O)Nc1ccc2c(c1)OCCO2	13.4% (inactive)	
O=C(COC(=O)CCCSc1nc2ccccc2[nH]1)Nc1ccc(Oc2ccccc2)cc1	-5.22% (inactive)	
COc1ccc(/C=C/C2=CC(C)(C)NC(=S)N2)c(OC)c1		3.55 µM (active)
CC(C)Nc1ccc(-n2nc3ccccc3[n+]2[O-])cc1		10 µM (active)
O=C(/C=C/c1ccc(Cl)cc1Cl)c1cccnc1		6.31 µM (active)
Cc1cc(-c2ccc(C)c(S(=O)(=O)NCCCN(Cc3ccccc3)C(C)C)c2)on1	13.3% (inactive)	
CN(C)CCSc1nc(N)c2c3c(sc2n1)COC(C)(C)C3	-8.2% (inactive)	
COc1ccc(C)cc1NC(=S)N1CCOCC1	-2.62% (inactive)	
O=C(Nc1ccc(O)cc1)c1ccc(NC(=O)c2ccco2)cc1	21.4% (inactive)	
CCc1c(C)nc(SCC(=O)NC2CCCC2)[nH]c1=O	7.14% (inactive)	
CCC(C(=O)NC1CCCCC1)N(C(=O)c1snc(C(N)=O)c1N)c1ccc(OC)cc1OC (configuration not stated)	0.216% (inactive)	
COc1ccc(C(CNC(=O)COc2ccccc2OC)N2CCCCC2)cc1 (configuration not stated)	-0.743% (inactive)	
CCC(C(=O)NCCC(C)C)N(Cc1ccccc1Cl)C(=O)c1snc(C(N)=O)c1N (configuration not stated)	-10.4% (inactive)	
CCOc1ccc(N/C=C/C(=O)c2cc(OC)c(OC)c(OC)c2)cc1	2.16% (inactive)	

SMILES	activity, negative = inhibition	Potency
O=C1NCC(=O)N(Cc2ccccc2)/C1=C/c1ccccc1	0.172% (inactive)	
Cn1cccc1C(=O)N1CCc2ccccc2C1	-17.5% (inactive)	
COc1ccc(C(=O)Nc2ccccc2C(=O)N/N=C/c2ccccc2OC)cc1		12.6 µM (active)
COc1ccc(S(=O)(=O)Nc2ccc(O)c(Sc3nc4ccccc4s3)c2)cc1	-20.8% (inactive)	
O=C(N/N=C/c1cccc([N+](=O)[O-])c1)c1ccncc1	-2.67% (inactive)	
COC(=O)Cc1ccc(NC(=S)NCc2ccccc2)cc1		31.6 µM (active)
O=C(NCC(=O)N1CCN(c2ccccc2O)CC1)c1ccc2ccccc2c1	1.8% (inactive)	
COc1cccc(CCNC(=O)c2cccc(NC(=O)C3=C(C)OCCS3)c2)c1	-17.2% (inactive)	
CCOC(=O)c1ccccc1NC(=O)CC1Nc2ccccc2NC1=O (configuration not stated)	-1.38% (inactive)	
O=C(N/N=C/c1ccccn1)C12CC3CC(CC(C3)C1)C2		20 µM (active)
Cn1c(=O)oc2cc(S(=O)(=O)NCCC(=O)NCc3ccccc3Cl)ccc21	-0.339% (inactive)	
O=C(Nc1ccccc1N1CCCC1)c1ccc2ccccc2c1	-5.87% (inactive)	
COc1cccc(/C=N/NC(=O)c2cccc([N+](=O)[O-])c2)c1OS(=O)(=O)c1ccc(C)cc1	-1.03% (inactive)	
CC(=O)NCC(=O)N1CCCC(C(=O)c2ccc3c4c(cccc24)CC3)C1 (configuration not stated)	2.57% (inactive)	
COc1ccc(NS(=O)(=O)c2cc(C(=O)Nc3ccccc3C(=O)O)ccc2C)cc1	-3.41% (inactive)	
CN(Cc1ccccc1)C(=O)CSc1nc2ccccc2[nH]1	-4.72% (inactive)	
CC(=O)Nc1ccc(NC(=O)CN2C(=O)COc3ccc(S(=O)(=O)N4CCCCC4)cc32)cc1	-2.53% (inactive)	
COc1cc2c(cc1OC)CN(C(=O)c1cc(S(=O)(=O)N3CCCCC3)ccc1Cl)CC2	6% (inactive)	
COc1ccccc1OCc1ccc(C(=O)NC(C)c2ccccc2)o1 (configuration not stated)	-3% (inactive)	
CC1=C/C(=N\OS(=O)(=O)c2ccccc2)C=CC1=O		1.12 µM (active)
O=C(Cc1cccc2ccccc12)NNC(=O)Nc1ccc(Cl)cc1	2.73% (inactive)	
Cc1cc(S(=O)(=O)NCc2ccccn2)c(Cl)cc1Cl		5.62 µM (active)

SMILES	activity, negative = inhibition	Potency
COc1cc2[nH]c(=S)n(CCN3CCCCC3C)c(=O)c2cc1OC (configuration not stated)	-1.96% (inactive)	
C=C(C(C)=O)C(O)c1cccs1 (configuration not stated)	-3.04% (inactive)	
COc1ccccc1C(=O)NC(=S)Nc1ccccc1N1CCCCC1		10 µM (active)
CC(C)Sc1nnc([C@H](Cc2ccccc2)NC(=O)OC(C)(C)C)o1	5.57% (inactive)	
O=C(N/N=C/c1ccoc1)c1ccc(Cl)cc1Cl	-4.59% (inactive)	
Cn1c(C(=O)N2CCCC(C(=O)NCc3ccccc3)C2)cc2sccc21 (configuration not stated)	0.53% (inactive)	
O=C(CC1Nc2ccccc2NC1=O)Nc1ccccc1NC(=O)CC1Nc2ccccc2NC1=O (configuration not stated)	-0.767% (inactive)	
COc1ccc(/C=C(\C#N)c2c[nH]c3ccccc23)cc1	-10.3% (inactive)	
O=C1Nc2cc(C(=O)N3CCN(c4ccc(F)cc4)CC3)ccc2NC1CSCc1cccc(F)c1 (configuration not stated)	3.66% (inactive)	
Cc1cccc(OCC(=O)NCCCNC(=O)c2ccccn2)c1	4.73% (inactive)	
CCOC(=O)COn1c(=O)c(-c2ccc(OCC)cc2)[n+]([O-])c2ccccc21	-6.45% (inactive)	
O=C(N/N=C/c1ccc(O)c2ccccc12)c1cccnc1	5.43% (inactive)	
O=C(NCc1ccc2c(c1)OCO2)c1cc(F)c(F)cc1Cl	-6.45% (inactive)	
COc1cccc(CN(C)C(=O)CC23CC4CC(CC(C4)C2)C3)c1OC	-3.75% (inactive)	
COc1ccccc1/C=N/N1CCN(Cc2ccccc2Cl)CC1	-0.503% (inactive)	
C=CCOC(=O)C1=C(C)NC(C)=C(C(=O)OCC=C)C1c1cccs1	0.696% (inactive)	
COc1cccc2c(N/N=C/c3ccco3)cc(C)nc12	-14.7% (inactive)	
COc1ccc(CCNC(=O)C2CCCN(S(=O)(=O)c3ccc(OC)cc3)C2)cc1 (configuration not stated)	-4.87% (inactive)	
O=C(Nc1ccccc1F)c1ccc2c(c1)OCO2	-8.17% (inactive)	
